Data published in PubChem BioAssay (NCI).
The panel holds about 83,000 compounds, 20% with a hit somewhere; the sample as a whole holds those more often.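 Each cell line was grown in a 96-well plate and treated with one concentration of compound for 48 hours. Values below 10 were considered active.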 Values without a mark were called inactive. Calls of active or inactive are those of the source.

Test system: MDA-MB-468 breast
Assay: NCI-60 one-dose screen, 48 h (100 = growth as untreated, 0 = no growth, -100 = all killed)
Conditions: 10 µM unless noted

Row | Compound | growth
1 | COC(=O)[C@@H]1CC[C@]2(C)[C@H](CC[C@@H]3O[C@@]32C)[C@@]1(C)CC(=O)c1ccoc1 | 95.7%
2 | Cc1c(C(=O)N[C@H](CO)Cc2ccccc2)[nH]c2ccc(Cl)cc2c1=O | 95.5%
3 | O=C(Oc1ccc[nH]c1=O)c1cc([N+](=O)[O-])cc([N+](=O)[O-])c1 | 119%
4 | C#COc1cccc(Nc2c(C#N)cnc3ncc(NC(=O)CCl)cc23)c1 | 3.39% [6.25 µM] (active)
5 | CN1CCc2c(c3ccccc3c3ccccc23)C1 | 30.7%
